Laboratory results from ChEMBL document CHEMBL4513216, “Probing the Open Global Health Chemical Diversity Library for Multistage-Active Starting Points for Next-Generation Antimalarials” (ACS Infect Dis, 2020).
In all, about 68,000 compounds went through this assay and about 2,700 (4%) showed an effect of 50% or more. The sample holds strong results, similar compounds and a random draw of the others, so the mix is not that of the screen.

tested on: Plasmodium berghei; test: Screen against P. berghei liver stage (PbLuc), transformed with Luciferase, at 2uM; type: functional, HepG2; conditions: tested at 2 uM

SMILES	INHIBITION
F[C@@H]1CN(CC2CC2)C[C@@H]1OCc1nc2cnccc2[nH]1	25.94%
O=C(NCc1nnc2n1CCCCC2)N(CC1CCOC1)C1CC1 (centres undefined)	-1.21%
C[C@]1(O)CCN(Cc2ncccc2F)C[C@@H]1Oc1ccccc1	51.99%
Cc1ccc(CN2CCn3c(C(=O)N(C)C)cnc3C2)cc1	7.77%
CCN(C)C(=O)c1cccc(S(=O)(=O)NCCc2nc(C)cc(=O)[nH]2)c1	7.83%
c1cc(CN2CCC(c3nnc4n3CCCCC4)CC2)c2nonc2c1	-60.89%
O=C(C1CCC1)N1CCC2(CCNCC2)C1	2.94%
O=C(c1ccco1)N1C[C@@H]2OCCN(c3ncccn3)[C@@H]2C1	41.73%
CCCNc1ncc(CN2CCC3(CCNC(=O)CC3)CC2)cn1	56.78%
CC(C)(CO)CCCNC(=O)NC1(c2ccccc2F)CC1	-3.66%
Cc1nn(C(C)C)c(C)c1CN1CCN(C2CCCCC2)C(=O)C1	-22.72%
COC(=O)c1ccc(C2SC(C)=Nc3c2c(=O)[nH]n3C2CCCC2)cc1 (centres undefined)	-3.18%
Cc1nc(C)c(-c2ccn(CC(=O)Nc3cnn(C)n3)n2)s1	8.05%
Cc1ccc(Cn2cc(C)c(N)n2)cc1	-20.05%
COCC1CN(C(=O)Cc2ccccn2)Cc2ncnn2C1 (centres undefined)	-54.16%
Cc1ccc(CN(CCCn2ccnc2)Cc2ccccc2O)s1	-43.99%
COCCC1COC2(CCN(C(=O)c3ccccc3)CC2)C1 (centres undefined)	-40.63%
Cc1noc(C)c1C(=O)N1C[C@@H]2CC[C@H]1CN(c1cnccn1)C2	20.32%
COc1ccc2c(C)c(C(=O)N3CCC(NC(C)=O)C3)oc2c1 (centres undefined)	-41.96%
Cc1c(C(=O)N[C@@H]2CC[C@@H](N3CCCC3)[C@@H]2O)[nH]c2ccc(F)cc12	30.96%
Cc1cc(CNc2ccnn2C)ccc1-n1cncn1	14.93%
CC(C)(O)CN1CCN(C(=O)c2cccn2Cc2ccncc2)CC1	-51.5%
CC(C)(C)SCC(=O)NC(C)(C(N)=O)c1cccc(Cl)c1 (centres undefined)	-20.64%
O=C(CCc1nc(Cl)n[nH]1)N1CCC2(CCCNC2=O)C1 (centres undefined)	-35.22%
CC(C)(O)CN1CCN(C(=O)c2ccn(-c3cccc(F)c3)n2)CC1	65.76%
O=C(N[C@H]1COC[C@@H]1N1CCCC1)c1c[nH]nc1C1CCCCC1	77.54%
Cc1nc(CN2CCC(C(=O)O)(n3ccc(-c4ccco4)n3)CC2)co1	-26.72%

SMILES	INHIBITION
CCc1cnc(N2CCCOC(CN3CCCC3)C2)nc1 (centres undefined)	-30.18%
CCn1cc(NC(=O)C(C)n2ncc(Cl)c2C)c(C(=O)NC)n1 (centres undefined)	-28.77%
CC(C)(C)C(=O)N1CCC(n2nc(-c3ccco3)ccc2=O)CC1	17.8%
CC(C)(C)OC(=O)N1CCC(NCc2cnn(C(C)(C)C)c2)CC1	-13.89%
Cc1ncc(-c2ccnc(SCCN(C)C)n2)c(-c2ccco2)n1	8.77%
CCCN1CCCn2nc(CNS(=O)(=O)c3cccc(F)c3)cc2C1	39.28%
Cc1ccc(C(=O)N2CCN(Cc3ccc(C#N)cc3)CC2)n1C	28.18%
Cn1ccnc1-c1cnn(CC(=O)Nc2ccnn2C)c1	35.13%
Cc1cc(NC(=O)CN2CCCC2c2noc(C)n2)n(C)n1 (centres undefined)	50.76%
CC(=O)Nc1ccc(S(=O)(=O)N2CCOC(Cn3ccnc3)C2)cc1 (centres undefined)	1.92%
COCCC1CN(Cc2cn(CCC(N)=O)c3ccccc23)CCO1 (centres undefined)	26.22%
CCN(Cc1ccccc1)c1ncnc2c(C)nn(CC)c12	-4.77%
Cn1ccnc1C(O)c1ccccc1N1CCN(Cc2ccsc2)CC1 (centres undefined)	-16.2%
O=C(CCC1CCCO1)NCc1ccccc1Cn1cncn1 (centres undefined)	64.16%
Cc1c(-c2nc(-c3cccc(CN4CCOCC4)c3)no2)cnn1C	35.56%
CC(NC(=O)Nc1ccc(F)c(F)c1)c1nc[nH]n1 (centres undefined)	-5.51%
CN(C)c1ccc(C(=O)Nc2ccn(Cc3ccccn3)n2)cn1	-44.17%
CC[C@@]1(O)CCN(CCCOc2ccc(C(N)=O)cc2)C[C@H]1O	-15.75%
COc1ccc(CCN2C(=O)O[C@@H]3CN(C)C[C@@H]32)cc1	-7.29%
CCSCc1cccc(NC(=O)N(C)Cc2ncnn2C)c1	72.05%
O=C(c1cocn1)N1CCC2(CC1)CC(OCC1CC1)CO2 (centres undefined)	1.33%
Cc1nc(CN2CCCC(NCCCOc3ccc(F)cc3)C2)no1 (centres undefined)	4.18%
c1cnc(-c2nn3c(CN4CCCCCC4)nnc3s2)cn1	55.73%
CC(C)C(C)N(C(=O)c1cc2c([nH]c1=O)CCCC2=O)C1CC1 (centres undefined)	72.49%
CS(=O)(=O)c1ccccc1NC(=O)N[C@@H]1c2ccccc2C[C@@H]1O	-11.32%
CNC(=O)C1Cn2ccnc2C2(CCN(Cc3cccc(C)n3)CC2)O1 (centres undefined)	-15.95%
COCCN1CCc2ncnc(-c3ccccc3)c2CC1	39.44%
